Results filed as inconclusive are left out. Where a call stands in place of a potency, no number is given. Active and inactive are the calls of the source. The call rests on the fitted dose curve; in most records, active means well fitted curve in the direction sought with a large enough effect; inconclusive means small, poorly fitted or top-dose-only effect, or another doubt; inactive means no such curve, though single readings can be large; an effect the other way counts as inactive or inconclusive.
Experiments:
[1] = target: Alpha-galactosidase (Coffea arabica) (UniProt Q42656); assay: Counterscreen for Glucocerebrosidase Inhibitors: qHTS Assay for Coffee Bean alpha-Galactosidase at pH 4.5 (AID 957); further: series mostly up to about 77 µM
Chain of Alpha-galactosidase (Coffea arabica) (Q42656 whole entry, looked up): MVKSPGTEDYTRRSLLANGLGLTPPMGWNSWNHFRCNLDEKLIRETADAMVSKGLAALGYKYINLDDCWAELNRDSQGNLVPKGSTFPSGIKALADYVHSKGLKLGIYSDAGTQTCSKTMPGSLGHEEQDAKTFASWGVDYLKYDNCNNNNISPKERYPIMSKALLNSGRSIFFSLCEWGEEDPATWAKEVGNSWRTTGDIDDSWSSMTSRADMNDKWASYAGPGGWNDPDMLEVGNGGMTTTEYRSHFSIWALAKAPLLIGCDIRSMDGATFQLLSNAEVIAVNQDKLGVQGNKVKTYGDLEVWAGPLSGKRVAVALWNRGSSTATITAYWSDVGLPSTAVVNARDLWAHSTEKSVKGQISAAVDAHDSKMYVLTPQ
In short: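 Coffee bean enzyme (2 nM) with 80 uM 4-methylumbelliferyl alpha-D-galactopyranoside in 50 mM citric acid, 0.005% Tween-20, pH 4.5, 20 min at room temperature; compounds 0.7 nM–77 uM. Stopped at pH 10, fluorescence 365/440 nm; AC50 from Hill fits.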

[2] = target: Alpha-galactosidase (Coffea arabica) (UniProt Q42656); assay: Counterscreen for Glucocerebrosidase Inhibitors: qHTS Assay for Coffee Bean alpha-Galactosidase at pH 5.9 (AID 998)
In short: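 Green coffee bean enzyme (2 nM) with 4-methylumbelliferyl alpha-D-galactopyranoside (80 uM) in 50 mM citric acid, 0.005% Tween-20, pH 5.9, 20 min at room temperature; compounds 0.7 nM–77 uM. Stopped at pH 10, fluorescence Ex365/Em440; Hill-fit AC50.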

[3] = MultiTox-Fluor Cytotoxicity Assay - LYMP1-002 - Dead Cells (AID 960); further: potency means the concentration at half of the fitted maximal effect; nearly all actives have a fitted effect of over 60% in size
In short: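 Human lymphoblastoid LYMP1-002 cells, 2500/well, treated 16 h at 37 C; dead-cell protease cleavage of bis-AAF-R110 read by fluorescence (485/520); normalized to DMSO and 15 uM tetraoctylammonium bromide; AC50 from Hill fit.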

Row | Compound | outcome [1] | outcome [2] | Potency [3]
1 | NS(=O)(=O)c1cc2c(cc1Cl)N[C@@H]([C@@H]1C[C@@H]3C=C[C@H]1C3)NS2(=O)=O | inactive | inactive | –
2 | COc1cc2nc(N3CC=[N+](C(=O)c4ccco4)CC3)nc(N)c2cc1OC | inactive | inactive | –
3 | NC(=NCc1ccc(Cl)c(Cl)c1)NC(=O)c1nc(Cl)c(N)nc1N | inactive | inactive | –
4 | Nc1ncnc2c1ncn2[C@@H]1O[C@@H](COP(=O)(O)OP(=O)(O)OP(=O)(O)OP(=O)(O)OC[C@@H]2O[C@@H](n3cnc4c(N)ncnc43)[C@@H](O)[C@H]2O)[C@H](O)[C@@H]1O | inactive | inactive | –
5 | CCCC[S@@](=N)(=O)CC[C@@H](N)C(=O)O | inactive | inactive | –
6 | CN(C)C(=O)/N=N\C(=O)N(C)C | inactive | inactive | –
7 | C[C@@H]1CCN=C(N)S1 | inactive | inactive | –
8 | CSc1nc(N)c2ncn([C@@H]3O[C@@H](COP(=O)(O)OP(=O)(O)OP(=O)(O)O)[C@@H](O)[C@H]3O)c2n1 | inactive | inactive | –
9 | Oc1ccc(/C=C\c2cc(O)cc(O)c2)cc1 | inactive | inactive | –
10 | CC[C@H](C)[C@@H]1O[C@]2(CC[C@@H]1C)C[C@H]1C[C@H](CC=C(C)[C@@H](O[C@H]3C[C@H](OC)[C@H](O[C@H]4C[C@H](OC)[C@H](O)[C@H](C)O4)[C@H](C)O3)[C@@H](C)C=CC=C3CO[C@@H]4[C@@H](O)C(C)=C[C@H](C(=O)O1)[C@@]34O)O2 | inactive | inactive | –
11 | CC(N)=NCCCC[C@H](N)C(=O)O | inactive | inactive | –
12 | CCCCCCCCCCCCCCCCCC(=O)O[C@H](CC(=O)O)C[N+](C)(C)C | inactive | inactive | –
13 | Cc1nnc(SCC2=C(C(=O)O)N3C(=O)[C@@H](NC(=O)Cn4cnnn4)[C@@H]3SC2)s1 | inactive | inactive | –
14 | C[C@@](N)(Cc1ccc(O)cc1)C(=O)O | inactive | inactive | –
15 | CN1CCN2c3ccccc3Cc3ccccc3[C@@H]2C1 | inactive | inactive | –
16 | CSC(N)=NCCC[C@@H](N)C(=O)O | inactive | inactive | –
17 | COC(=O)[C@](C)(N)Cc1ccc(O)cc1 | inactive | inactive | –
18 | N#C[C@@H](Cc1ccc(O)c(O)c1)C(=O)N1CCc2ccccc21 | inactive | inactive | –
19 | C[C@@H](/C=C\c1cccc(Oc2ccc(F)cc2)c1)N(O)C(N)=O | inactive | inactive | –
20 | Cc1cccc(C)c1OC[C@@H](N)C(C)C | inactive | inactive | –
21 | COc1c2c(nc3ccccc13)O[C@@H]([C@@](C)(O)CO)C2 | inactive | inactive | –
22 | CCCCCCCCCCCCCCC/C=C\[C@H](O)[C@@H](NC(=O)CCCCCCCCCCCCC)OC (tested in a mixture with another compound) | inactive | inactive | –
23 | CO[C@]1(C2=NCCN2)COc2ccccc2O1 | inactive | inactive | –
24 | Nc1ccn([C@@H]2O[C@@H](CO)[C@@H](O)[C@H]2O)c(=O)n1 | inactive | inactive | –

Row | Compound | outcome [1] | outcome [2] | Potency [3]
25 | CC1=C(C(=O)O)N2C(=O)[C@@H](NC(=O)[C@@H](N)C3=CCC=CC3)[C@@H]2SC1 | inactive | inactive | –
26 | CC(=O)O[C@]1(C(C)=O)CC[C@@H]2[C@@H]3C=C(Cl)C4=CC(=O)[C@H]5C[C@@H]5[C@]4(C)[C@H]3CC[C@]21C | inactive | inactive | –
27 | O=C(O)C[C@@H]1CCCc2ccccc2[C@H]1O | inactive | inactive | –
28 | COc1cccc(OC)c1OCCNC[C@@H]1COc2ccccc2O1 | inactive | inactive | –
29 | CN(C)C/C=C(\c1ccc(Br)cc1)c1cccnc1 | inactive | inactive | –
30 | CNC(=O)[C@@H]1O[C@@H](n2cnc3c(NCc4ccc(N)cc4)ncnc32)[C@@H](O)[C@H]1O | inactive | inactive | –
31 | CCCCC[C@H](O)c1cccc(OCc2ccc3ccccc3n2)c1 | inactive | inactive | –
32 | CN1C[C@@H](C(=O)N[C@]2(C)O[C@]3(O)[C@H]4CCCN4C(=O)[C@H](Cc4ccccc4)N3C2=O)C[C@H]2c3cccc4[nH]cc(c34)C[C@@H]21 | inactive | inactive | –
33 | COc1ccc(CCN(C)CCC[C@@](C#N)(c2cc(OC)c(OC)c(OC)c2)C(C)C)cc1OC | inactive | inactive | –
34 | NC(N)=N[C@H](CCC(=O)O)C(=O)O | inactive | inactive | –
35 | CC(C)(C)[C@@]1(O)CCN2C[C@@H]3c4ccccc4CCc4cccc(c43)[C@@H]2C1 | inactive | inactive | –
36 | Cc1cn([C@H]2C[C@H](N=[N+]=[N-])[C@H](CO)O2)c(=O)[nH]c1=O | inactive | inactive | –
37 | N[C@H](Cc1cccc(-c2ccccc2CP(=O)(O)O)c1)C(=O)O | inactive | inactive | –
38 | CC1CCN(CC[C@@H]2CCCN2S(=O)(=O)c2cccc(O)c2)CC1 | inactive | inactive | –
39 | NC(=O)C1=CN([C@@H]2O[C@@H](COP(=O)(O)OP(=O)(O)OC[C@@H]3O[C@H](n4cnc5c(N)ncnc54)[C@@H](OP(=O)(O)O)[C@@H]3O)[C@H](O)[C@@H]2O)C=CC1 | inactive | inactive | –
40 | C[C@]12CC3CC(N)(C1)C[C@@](C)(C3)C2 | inactive | inactive | –
41 | CN1CCc2c(cc(O)c(O)c2Cl)[C@H](c2cccc(Cl)c2)C1 | inactive | inactive | –
42 | CCOC(=O)C1=C(C)NC(C)=C(C(=O)OC)[C@H]1c1cccc(Cl)c1Cl | inactive | inactive | –
43 | CN(C)CC[C@H](c1ccc(Br)cc1)c1ccccn1 | inactive | inactive | –
44 | NC[C@](O)(CS(=O)(=O)O)c1ccc(Cl)cc1 | inactive | inactive | –
45 | CCCCCCCCCCCCC/C=C\[C@@H](O)[C@@H](N)CO | inactive | inactive | –
46 | N[C@H](Cc1ccc(Cl)cc1)C(=O)O | inactive | inactive | –
47 | O=C(O)CNC(=O)[C@@H](CS)Cc1ccccc1 | inactive | inactive | –
48 | N[C@H](C(=O)O)[C@@H]1C[C@@H]1C(=O)O | inactive | inactive | –

Row | Compound | outcome [1] | outcome [2] | Potency [3]
49 | C=CCN1CCc2cc(O)c(O)cc2[C@H](c2ccccc2)C1 | inactive | inactive | –
50 | CC(C)NC[C@H](O)c1ccc(NS(C)(=O)=O)cc1 | inactive | inactive | –
51 | c1ccc2c(c1)CCC[C@H]2C1=NCCN1 | inactive | inactive | –
52 | Cc1ccccc1CNc1ncnc2c1ncn2[C@@H]1O[C@@H](CO)[C@H](O)[C@@H]1O | inactive | inactive | –
53 | COc1cc2c(cc1C(F)(F)F)N(C(=O)Nc1cc(F)cc(-c3cccnc3)c1)CC2 | inactive | inactive | –
54 | N[C@@H]1CCN(O)C1=O | inactive | inactive | –
55 | O=C(O)[C@@H]1CCCN[C@H]1C(=O)O | inactive | inactive | –
56 | COC(=O)C1=C(C)NC(C)=C(C(=O)OCCN(C)Cc2ccccc2)[C@@H]1c1cccc([N+](=O)[O-])c1 | inactive | inactive | –
57 | CCCCCN(CCCCC)C(=O)[C@H](CCC(=O)O)NC(=O)c1ccc(Cl)c(Cl)c1 | inactive | inactive | –
58 | CC1=C(C(=O)O)N2C(=O)[C@@H](NC(=O)[C@@H](N)c3ccccc3)[C@@H]2SC1 | inactive | inactive | –
59 | C[C@@H]([C@H](O)c1ccc(O)cc1)N1CCC(Cc2ccccc2)CC1 | inactive | inactive | –
60 | Cc1cccc(/C=C\c2ccccc2)n1 | inactive | inactive | –
61 | CCCC[C@]1(C2CCCC2)Cc2cc(OCC(=O)O)c(Cl)c(Cl)c2C1=O | inactive | inactive | –
62 | CC(=O)[C@@]1(O)CC[C@@H]2[C@@H]3CCC4=CC(=O)CC[C@@]4(C)[C@H]3CC[C@]21C | inactive | inactive | –
63 | Cc1ccc(OC[C@H](O)[C@H](C)NC(C)C)c2c1CCC2 | inactive | inactive | –
64 | OC[C@@H]1O[C@@H](n2cnc3c(N[C@@H]4C[C@@H]5CC[C@H]4C5)ncnc32)[C@@H](O)[C@H]1O | inactive | inactive | –
65 | Nc1c2c(nc3ccccc13)CCC[C@H]2O | inactive | inactive | –
66 | CC#CCOC(=O)c1c(C)nc2sc3c(c2c1N)CC[C@@H](O)C3 | inactive | inactive | –
67 | CC(C)NC[C@H](O)c1cc(O)cc(O)c1 | inactive | inactive | –
68 | OC[C@@H]1O[C@@H](n2cnc3c(Nc4ccccc4)ncnc32)[C@@H](O)[C@H]1O | inactive | inactive | –
69 | CN1CC[C@@]2(CCN3CCc4c(oc5ccccc45)[C@@H]3C2)N(C)C1=O | inactive | inactive | –
70 | C[C@@H]1C[C@@H]2[C@H]3CCC4=CC(=O)C=C[C@]4(C)[C@]3(Cl)[C@@H](O)C[C@@]2(C)[C@@]1(O)C(=O)CO | inactive | inactive | –
71 | O=c1n(CC2CO2)c(=O)n(CC2CO2)c(=O)n1CC1CO1 (stereo unspecified) | – | – | 31.6 µM (active)

From PubChem BioAssay (NCATS)
